# Records with an inconclusive call do not appear. Activity calls are given as the source filed them. How the source made its calls, unless noted: active means hit-call score of the fitted dose curve at least 0.9, where 1 is the maximum; inconclusive means response in the unintended direction; inactive means score below 0.9.
# What was measured:
# [1] = read-out: Broad substrate specificity ATP-binding cassette transporter ABCG2 (Homo sapiens) (UniProt Q9UNQ0); experiment: CLD_ABCG2_6hr: CellzDirect (CLD) Gene Expression Assay for ABC Transporter (ABCG2) at 6 hours (AID 2283660)
# Method in brief: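 Primary human hepatocytes dosed daily with chemicals at multiple concentrations (0.2% DMSO vehicle), harvested 6 h after dosing. ABCG2 mRNA induction read by quantitative nuclease protection assay (qNPA) chemiluminescence; gain of signal fitted against DMSO baseline.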
# [2] = Tanguay_ZF_120hpf_TR_legacy: (Legacy) Oregon State University Tanguay Lab 120 Hour Post-fertilization zebrafish Assay for Touch Response (AID 2283667)
# Method in brief: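 5D WT embryos; static exposure to 120 hpf, 28C, sealed/dark; DMSO 0.64% v/v final. TR scored present/absent; dead embryos excluded. Pos ctrl 5uM trimethyltin chloride.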
# [3] = read-out: organic anion transporter (SLCO1B1), SLCO1B1 (gene 10599); experiment: CLD_SLCO1B1_6hr: CellzDirect (CLD) Gene Expression Assay for organic anion transporter (SLCO1B1) at 6 hours (AID 2283668);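 further: active means mRNA induction above DMSO baseline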
# Method in brief: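 Primary human hepatocytes dosed daily with test chemicals (multiple concentrations) in 0.2% DMSO vehicle; harvested at 6 h. SLCO1B1 mRNA quantified by qNPA chemiluminescence, fitted as gain-of-signal versus DMSO; cytotoxicity from phase-contrast morphology flagged alongside.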
# [4] = read-out: sulfotransferase (SULT2A), SULT2A1 (gene 6822); experiment: CLD_SULT2A_6hr: CellzDirect (CLD) Gene Expression Assay for sulfotransferase (SULT2A) at 6 hours (AID 2283669);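 further: hits raise transcript level above the DMSO vehicle baseline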
# Method in brief: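 Primary human hepatocytes from two donor preparations were dosed daily with chemicals or 0.2% DMSO and harvested at 6 h. Transcript induction read by qNPA chemiluminescence, fitted for gain of signal relative to DMSO; morphology-based cytotoxicity annotated.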
# [5] = read-out: glucuronosyltransferase (UGT1A1), UGT1A1 (gene 54658); experiment: CLD_UGT1A1_6hr: CellzDirect (CLD) Gene Expression Assay for glucuronosyltransferase (UGT1A1) at 6 hours (AID 2283672)
# Method in brief: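 Primary human hepatocytes from two donor preparations, dosed with fresh solutions in 0.2% DMSO, harvested at 6 h. UGT1A1 mRNA measured by qNPA chemiluminescence; induction fitted upward versus DMSO.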
# [6] = read-out: xenobiotic metabolism (CYP1A1), CYP1A1 (gene 1543); experiment: CLD_CYP1A1_24hr: CellzDirect (CLD) Gene Expression Assay for xenobiotic metabolism (CYP1A1) at 24 hours (AID 2283673);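 further: CYP1A1 mRNA level by quantitative nuclease protection with chemiluminescence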
# Method in brief: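 Primary human hepatocytes dosed daily with fresh solutions in 0.2% DMSO vehicle. mRNA measured at 24 h by quantitative nuclease protection assay with chemiluminescence; gain-of-signal fit versus DMSO, with morphology-based cytotoxicity flags.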
# [7] = read-out: ABC Transporter (ABCB11), ABCB11 (gene 8647); experiment: CLD_ABCB11_6hr: CellzDirect (CLD) Gene Expression Assay for ABC Transporter (ABCB11) at 6 hours (AID 2283675);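 further: hits raise ABCB11 mRNA level so AC50 marks induction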
# Method in brief: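 Human primary hepatocytes (two donor preparations) given fresh chemical daily at multiple concentrations, vehicle 0.2% DMSO. ABCB11 mRNA induction measured 6 h after dosing by qNPA chemiluminescence versus DMSO; cytotoxicity annotated from morphology.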
# [8] = CLD_ACTIN_6hr: CellzDirect (CLD) Gene Expression Assay for Baseline Control (Actin) at 6 hours (AID 2283676);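 further: active means increased actin mRNA relative to DMSO vehicle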
# Method in brief: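 Primary human hepatocytes dosed with fresh chemical solutions (vehicle 0.2% DMSO), harvested at 6 h. Actin mRNA quantified by quantitative nuclease protection assay with chemiluminescent read-out, as background control relative to DMSO.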
# [9] = CCTE_Padilla_ZF_144hpf_TERATOSCORE: (Legacy) CCTE's 144 Hour Post-fertilization zebrafish Assay Teratoscore, Padilla Lab (AID 2283679; active means hit-call score of the fitted dose curve at least 0.9, where 1 is the maximum; inactive means score below 0.9;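 on AC50: zebrafish embryos with chorions exposed by immersion from 6-8 hpf to 5 dpf with daily renewal; teratogenicity score from eye scoring of death hatching and malformations at 144 hpf; higher score means more developmental defects relative to DMSO baseline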)
# Method in brief: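 Larvae scored by eye at 144 hpf for death, hatching and malformations after a day in clean Hanks'. Before that, daily-renewed exposure at 80 uM (0.4% DMSO, 26C) from roughly 6-8 hpf through 5 dpf, 4 embryos per chemical.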
# [10] = read-out: Cytochrome P450 3A4 (Homo sapiens) (UniProt P08684); experiment: CLD_CYP3A4_6hr: CellzDirect (CLD) Gene Expression Assay for xenobiotic metabolism (CYP3A4) at 6 hours (AID 2283680)
# Method in brief: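 Primary human hepatocytes (two donor preparations) dosed; CYP3A4 mRNA harvested at 6 h and quantified by qNPA chemiluminescence. Gain of signal fitted against 0.2% DMSO vehicle; cytotoxicity flagged by phase-contrast morphology.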
# [11] = read-out: xenobiotic metabolism (CYP1A1), CYP1A1 (gene 1543); experiment: CLD_CYP1A1_6hr: CellzDirect (CLD) Gene Expression Assay for xenobiotic metabolism (CYP1A1) at 6 hours (AID 2283661);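 on AC50: potency for transcript induction above DMSO vehicle baseline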
# Method in brief: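 Primary human hepatocytes from two donors, compound versus 0.2% DMSO vehicle. CYP1A1 mRNA measured 6 h after dosing by quantitative nuclease protection assay with chemiluminescent read-out; induction fitted relative to DMSO, cytotoxicity flagged by microscopy.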
# [12] = tested on: Thyroperoxidase (TPO), gene 54314; experiment: CCTE_Simmons_AUR_rTPO: CCTE's Amplex UltraRed Assay for Thyroperoxidase (TPO) Inhibition, Simmons Lab (AID 2283662);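 further: potency for loss of signal meaning inhibition of peroxidase activity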
# Method in brief: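 Endpoint is decreased Amplex UltraRed fluorescence after a 30-min, 37C reaction of rat thyroid microsomes with 300 uM H2O2. Eight test concentrations (5 nM–87.5 uM final) in 0.5% DMSO, three biological replicates each.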
# [13] = read-out: xenobiotic metabolism (CYP1A2), CYP1A2 (gene 1544); experiment: CLD_CYP1A2_6hr: CellzDirect (CLD) Gene Expression Assay for xenobiotic metabolism (CYP1A2) at 6 hours (AID 2283663);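 on AC50: potency is for induction meaning a rise in mRNA above DMSO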
# Method in brief: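 Primary human hepatocytes from two donor preparations, dosed daily with multiple concentrations in 0.2% DMSO and harvested at 6 h. CYP1A2 mRNA induction measured by chemiluminescent qNPA, gain of signal fitted against DMSO; cytotoxicity flagged morphologically.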
# [14] = CCTE_Simmons_CellTiterGLO_HEK293T: Viability Assessment in CCTE's Assays for Thyroperoxidase (TPO) Inhibition, Simmons Lab (AID 2283665);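 on AC50: cells exposed to compound for 24 h before readout; actives reduce ATP signal below DMSO vehicle meaning cytotoxicity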
# Method in brief: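 Cytotoxicity counter-screen: human HEK293T cells in low-serum (1% FBS) medium receive test chemical, 5 nM to 87.5 uM final, for 24 h; ATP is quantified by luciferase luminescence.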
# [15] = read-out: alkyl and aryl transferase (GSTA2), GSTA2 (gene 2939); experiment: CLD_GSTA2_6hr: CellzDirect (CLD) Gene Expression Assay for alkyl and aryl transferase (GSTA2) at 6 hours (AID 2283666)
# Method in brief: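 Primary human hepatocytes from two donor preparations were dosed daily with fresh compound at multiple concentrations, 0.2% DMSO vehicle. GSTA2 mRNA was measured at 6 hours by qNPA chemiluminescence; induction fitted relative to DMSO, with cytotoxicity flagged morphologically.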
# [16] = read-out: Cytochrome P450 2B6 (Homo sapiens) (UniProt P20813); experiment: CLD_CYP2B6_6hr: CellzDirect (CLD) Gene Expression Assay for xenobiotic metabolism (CYP2B6) at 6 hours (AID 2283677);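 further: actives raise CYP2B6 transcript above DMSO baseline so AC50 marks an inducer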
# Method in brief: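 Primary human hepatocytes dosed with chemicals at multiple concentrations, vehicle 0.2% DMSO; CYP2B6 mRNA induction measured 6 h after dosing by quantitative nuclease protection assay with chemiluminescence, gain of signal fitted relative to DMSO.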
# Chain of Broad substrate specificity ATP-binding cassette transporter ABCG2 (Homo sapiens) (Q9UNQ0 whole entry, looked up): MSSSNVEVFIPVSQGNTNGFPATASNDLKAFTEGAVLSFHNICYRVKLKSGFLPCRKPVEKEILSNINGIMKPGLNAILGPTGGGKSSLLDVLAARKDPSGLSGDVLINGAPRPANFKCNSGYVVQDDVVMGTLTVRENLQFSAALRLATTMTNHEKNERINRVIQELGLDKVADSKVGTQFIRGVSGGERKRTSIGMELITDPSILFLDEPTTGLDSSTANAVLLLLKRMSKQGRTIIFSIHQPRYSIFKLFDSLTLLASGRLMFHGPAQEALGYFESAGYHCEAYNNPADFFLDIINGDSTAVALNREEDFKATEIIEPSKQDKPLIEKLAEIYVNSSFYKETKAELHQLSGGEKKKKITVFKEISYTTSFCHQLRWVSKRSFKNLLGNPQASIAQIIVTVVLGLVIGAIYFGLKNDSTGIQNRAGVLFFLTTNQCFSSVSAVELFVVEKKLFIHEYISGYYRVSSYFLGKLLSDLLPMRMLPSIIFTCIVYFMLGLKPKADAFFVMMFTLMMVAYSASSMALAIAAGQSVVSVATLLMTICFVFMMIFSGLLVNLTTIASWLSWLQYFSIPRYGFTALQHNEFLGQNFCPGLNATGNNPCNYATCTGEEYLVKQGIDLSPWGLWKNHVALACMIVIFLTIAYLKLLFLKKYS
# Chain of Cytochrome P450 3A4 (Homo sapiens) (P08684 whole entry, looked up): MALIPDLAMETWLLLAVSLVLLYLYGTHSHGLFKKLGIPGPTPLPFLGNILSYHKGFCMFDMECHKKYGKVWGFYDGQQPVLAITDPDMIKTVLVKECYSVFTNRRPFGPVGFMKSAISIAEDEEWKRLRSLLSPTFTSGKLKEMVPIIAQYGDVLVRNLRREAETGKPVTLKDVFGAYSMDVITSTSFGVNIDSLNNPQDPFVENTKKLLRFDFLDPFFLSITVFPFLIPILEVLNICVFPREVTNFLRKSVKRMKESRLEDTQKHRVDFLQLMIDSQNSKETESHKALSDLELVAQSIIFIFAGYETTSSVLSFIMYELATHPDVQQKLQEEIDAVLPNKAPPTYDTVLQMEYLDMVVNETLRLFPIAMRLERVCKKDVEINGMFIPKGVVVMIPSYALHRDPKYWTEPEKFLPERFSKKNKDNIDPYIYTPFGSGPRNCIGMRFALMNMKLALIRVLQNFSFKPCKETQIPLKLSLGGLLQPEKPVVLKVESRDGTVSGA
smiles,measurement,setting,value
CCCC(=NOCC)C1=C(O)CC(CC(C)SCC)CC1=O (stereo not drawn),outcome,[1],inactive
same,outcome,[2],inactive
same,outcome,[3],inactive
same,outcome,[4],inactive
same,outcome,[5],inactive
same,outcome,[6],inactive
same,outcome,[7],inactive
same,outcome,[8],inactive
same,outcome,[9],inactive
same,AC50,[10],20 µM (active)
CCN(CC)c1nc(C)cc(OP(=S)(OC)OC)n1,AC50,[11],4.71 µM (active)
same,AC50,[12],19.1 µM (active)
same,AC50,[13],5.69 µM (active)
same,AC50,[14],53.8 µM (active)
same,outcome,[2],inactive
same,outcome,[3],inactive
same,outcome,[4],inactive
same,outcome,[5],inactive
same,AC50,[9],14.8 µM (active)
O=P(O)(O)CCCl,outcome,[11],inactive
same,AC50,[12],18.2 µM (active)
same,outcome,[13],inactive
same,outcome,[14],inactive
same,outcome,[2],inactive
same,outcome,[3],inactive
same,outcome,[4],inactive
same,outcome,[5],inactive
same,outcome,[7],inactive
same,outcome,[8],inactive
same,outcome,[9],inactive
O=C1C2CC=CCC2C(=O)N1SC(Cl)(Cl)Cl (stereo not drawn),outcome,[1],inactive
same,outcome,[15],inactive
same,outcome,[2],inactive
same,outcome,[7],inactive
same,outcome,[8],inactive
same,AC50,[9],1.96 µM (active)
CNC(=O)Oc1cccc2ccccc12,AC50,[11],4.68 µM (active)
same,AC50,[13],6.08 µM (active)
same,outcome,[2],inactive
same,outcome,[4],inactive
same,outcome,[5],inactive
same,outcome,[7],inactive
same,outcome,[8],inactive
same,AC50,[16],6.15 µM (active)
same,AC50,[9],60.8 µM (active)
COCC(=O)N(c1c(C)cccc1C)C(C)C(=O)OC (stereo not drawn),AC50,[11],20 µM (active)
same,outcome,[13],inactive
same,outcome,[2],inactive
same,outcome,[3],inactive
same,outcome,[4],inactive
same,outcome,[5],inactive
same,outcome,[9],inactive
C=C(C)CN(CC)c1c([N+](=O)[O-])cc(C(F)(F)F)cc1[N+](=O)[O-],outcome,[11],inactive
same,outcome,[13],inactive
same,outcome,[2],inactive
same,outcome,[4],inactive
same,outcome,[5],inactive
same,AC50,[6],20 µM (active)
same,outcome,[8],inactive
same,outcome,[9],inactive
COC(=O)NC(=S)Nc1ccccc1NC(=S)NC(=O)OC,AC50,[11],5.11 µM (active)
same,AC50,[12],22.2 µM (active)
same,outcome,[13],inactive
same,outcome,[14],inactive
same,outcome,[2],inactive
same,outcome,[4],inactive
same,AC50,[9],0.486 µM (active)
same,outcome,[10],inactive
CN/C(=N\[N+](=O)[O-])NCc1cnc(Cl)s1,outcome,[2],inactive
same,outcome,[9],inactive
C=CCOC(=O)C(C)(C)OC(=O)c1cc(-n2c(=O)cc(C(F)(F)F)n(C)c2=O)ccc1Cl,outcome,[1],inactive
same,outcome,[11],inactive
same,outcome,[13],inactive
same,outcome,[3],inactive
same,outcome,[4],inactive
same,outcome,[5],inactive
same,outcome,[7],inactive
same,AC50,[9],0.00588 µM (active)
same,AC50,[10],0.29 µM (active)
COCc1cnc(C2=NC(C)(C(C)C)C(=O)N2)c(C(=O)O)c1 (stereo not drawn),outcome,[1],inactive
same,outcome,[2],inactive
same,outcome,[3],inactive
same,outcome,[4],inactive
same,outcome,[7],inactive
same,outcome,[8],inactive
same,AC50,[9],5.5 µM (active)
same,outcome,[10],inactive
CCOC(=O)C(C)OC(=O)c1cc(Oc2ccc(C(F)(F)F)cc2Cl)ccc1[N+](=O)[O-] (stereo not drawn),AC50,[11],4.58 µM (active)
same,AC50,[13],4.81 µM (active)
same,outcome,[2],inactive
same,outcome,[3],inactive
same,AC50,[16],7.3 µM (active)
same,AC50,[9],0.19 µM (active)
same,AC50,[10],4.03 µM (active)
COC(=O)c1c(C(F)F)nc(C(F)(F)F)c(C2=NCCS2)c1CC(C)C,AC50,[11],1.91 µM (active)
same,AC50,[13],0.665 µM (active)
same,outcome,[15],inactive
same,outcome,[3],inactive
same,outcome,[4],inactive
same,outcome,[8],inactive
same,AC50,[9],51.4 µM (active)
same,outcome,[10],inactive
COc1cc(Cl)c(OC)cc1Cl,outcome,[1],inactive
same,outcome,[2],inactive
same,outcome,[4],inactive
same,outcome,[7],inactive
same,outcome,[10],inactive
N#CN=C1SCCN1Cc1ccc(Cl)nc1,outcome,[1],inactive
same,outcome,[11],inactive
same,outcome,[2],inactive
same,outcome,[4],inactive
same,outcome,[9],inactive
same,outcome,[10],inactive
CC1(C)C(C(=O)OC(C#N)c2cccc(Oc3ccccc3)c2)C1(C)C (stereo not drawn),outcome,[11],inactive
same,outcome,[13],inactive
same,outcome,[2],inactive
same,outcome,[4],inactive
same,outcome,[6],inactive
same,outcome,[8],inactive
same,AC50,[9],1.44 µM (active)
same,AC50,[10],3.71 µM (active)
CC(C)N1C(=O)N(c2ccccc2)CSC1=NC(C)(C)C,outcome,[1],inactive
same,outcome,[11],inactive
same,outcome,[13],inactive
same,outcome,[2],inactive
same,outcome,[5],inactive
same,outcome,[7],inactive
same,outcome,[8],inactive
same,AC50,[9],1.48 µM (active)
same,outcome,[10],inactive
COc1cc(OC)nc(NC(=O)NS(=O)(=O)c2ncccc2OCC(F)(F)F)n1,outcome,[13],inactive
same,outcome,[2],inactive
same,outcome,[3],inactive
same,outcome,[4],inactive
same,outcome,[7],inactive
same,outcome,[8],inactive
same,outcome,[9],inactive
CCCN(CC)CC1COC2(CCC(C(C)(C)C)CC2)O1 (stereo not drawn),outcome,[1],inactive
same,outcome,[11],inactive
same,outcome,[13],inactive
same,outcome,[3],inactive
same,outcome,[4],inactive
same,AC50,[16],13.4 µM (active)
same,AC50,[9],62.9 µM (active)
same,outcome,[10],inactive
Cc1cc(C)nc(Nc2ccccc2)n1,AC50,[11],3.97 µM (active)
same,AC50,[13],3.97 µM (active)
same,outcome,[2],inactive
same,outcome,[4],inactive
same,outcome,[5],inactive
same,AC50,[16],0.994 µM (active)
same,outcome,[9],inactive
same,outcome,[10],inactive
O=C(O)c1c(Cl)ccc2cc(Cl)cnc12,outcome,[11],inactive
same,outcome,[13],inactive
same,outcome,[2],inactive
same,outcome,[4],inactive
same,outcome,[6],inactive
same,outcome,[7],inactive
same,outcome,[9],inactive
same,outcome,[10],inactive
CCNC(=O)NC(=O)C(C#N)=NOC,outcome,[11],inactive
same,AC50,[12],41.2 µM (active)
same,outcome,[13],inactive
same,outcome,[2],inactive
same,outcome,[3],inactive
same,outcome,[5],inactive
same,AC50,[9],33.1 µM (active)

# From PubChem BioAssay (EPA / NIEHS)
